# PP1 inh – PP1-alpha (human) inhibition in PP5 counter-screen; P62136; purified PP1alpha, OMFP fluorescence; inhibition, % at 6.7 µM; actives 0.9% (n = 320,000);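 active means inhibition above the mean inhibition of all tested compounds plus 3 SD, computed separately for each screening campaign, cut at about 15% in these data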
# Mdm2-MdmX inh – disrupts the human Mdm2-MdmX interaction | O15151+Q00987 | SaOS-2 split-luciferase Mdm2/MdmX complementation, luminescence | inhibition, % at 8 µM | actives 3% (n = 330,000);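 active means inhibition of at least 50% at 8 µM in the primary screen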
# Beta cell apopt – blocks beta cell apoptosis; INS-1E cytokine-induced death, ATP luminescence, 48 h; percent of positive-control rescue, neutral wells zero; protection from apoptosis, % (no concentration beside the values); actives 0.8% (n = 300,000);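 active means Every replicate reaches about 75%, or at least half do and their mean reaches it too, limit read from the data; inconclusive means At least half of replicates reach the limit but their mean does not; inactive means Under half of replicates reach the limit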;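 further: higher means more ATP so stronger rescue from cytokine killing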
# Calb FLC – C. albicans growth modulation with fluconazole. C. albicans CaCi-2 (fluconazole-resistant clinical isolate) + fluconazole, Alamar Blue growth, 48 h. growth inhibition, % (test concentration not listed). actives 0.57% (n = 300,000). AID 1979;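 active means growth inhibition above about 58% in most replicates, limit read from the data, passing the limit was not always enough; inconclusive means exactly half the replicates above a set limit; inactive means most replicates below a set limit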;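 further: all wells also contain fluconazole at 8 µg/ml as a sub-toxic cotreatment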
# PP5 primary – inhibitors of human protein phosphatase 5 (PP5); P53041; purified PP5c, OMFP substrate fluorescence; inhibition, % at 6.7 µM; actives 0.18% (n = 320,000);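 active means inhibition above the campaign's mean inhibition across all tested compounds plus 3 SD, cut at about 9.5% in these data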
# Target sequence (P53041 whole entry, looked up): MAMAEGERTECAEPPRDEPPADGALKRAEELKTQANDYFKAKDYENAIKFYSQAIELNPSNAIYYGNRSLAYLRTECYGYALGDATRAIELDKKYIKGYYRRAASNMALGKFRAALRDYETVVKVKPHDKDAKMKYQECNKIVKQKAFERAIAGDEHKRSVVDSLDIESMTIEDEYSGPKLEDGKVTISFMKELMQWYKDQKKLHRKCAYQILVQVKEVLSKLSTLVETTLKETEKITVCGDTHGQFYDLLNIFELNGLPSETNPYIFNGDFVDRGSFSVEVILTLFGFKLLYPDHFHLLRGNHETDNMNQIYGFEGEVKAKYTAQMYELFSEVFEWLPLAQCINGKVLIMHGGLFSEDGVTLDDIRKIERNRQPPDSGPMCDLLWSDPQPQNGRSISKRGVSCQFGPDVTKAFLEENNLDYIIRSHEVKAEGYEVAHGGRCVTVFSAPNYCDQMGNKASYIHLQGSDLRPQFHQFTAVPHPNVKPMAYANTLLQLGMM
# CSC inhib – blocks cancer stem cells; cancer stem cell-like cells viability, luminescence; inhibition, % at 7.5 µM; actives 1.1% (n = 300,000); in the data active means inhibition above about 75%; inconclusive means no clear call, values can overlap the other calls; tested in HMLE shEcad cells
# Mdm2 MdmX conf – human Mdm2/MdmX binding inhibition, confirmed | actives 55% (n = 10,000) | luminescent assay | inhibition, % at 8 µM | shares compounds with Mdm2-MdmX inh; in the data active means inhibition above about 40%
# FLuc counter – inhibits full-length luciferase, flagging false Mdm2/MdmX hits. actives 77% (n = 6,200). inhibition, % at 8 µM. shares compounds with Mdm2-MdmX inh. SaOS-2 full-length luciferase counterscreen, luminescence;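 active means mean inhibition at 8 µM reaching about 37%, which flags the compound as non-specific, limit read from the data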;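 further: p53-null SaOS-2 cells with luciferase driven by a doxycycline-inducible promoter; compound on cells about two nights before reading with doxycycline added after day one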
# Numbers stand for hits; n = inactive; u = inconclusive; x = not tested or not shown. An excerpt weighted towards active compounds, which were near 4.9% of everything screened.
SMILES,PP1 inh,Mdm2-MdmX inh,Beta cell apopt,Calb FLC,PP5 primary,CSC inhib,Mdm2 MdmX conf,FLuc counter
CN(C)CCNC(=S)Nc1cccc(Cl)c1,n,n,n,n,n,n,x,x
CCOC(=O)C1(Cc2ccccc2Cl)CCN(C(=O)c2cnccn2)CC1,n,n,n,n,n,n,x,x
Cc1ccc(SC(c2ccccc2)C(Cn2cncn2)C(=O)c2ccccc2)cc1 (stereo not drawn),n,60,n,n,n,n,n,x
Cc1nn(C)c(C)c1N1C(=O)c2cccc3c(N)ccc(c23)C1=O,n,x,n,x,n,n,x,x
COC(=O)c1cc(NC(=O)c2cc(-c3ccc(Cl)cc3)oc2C(F)(F)F)ccc1N1CCOCC1,n,n,n,n,n,n,x,x
CN(C)CCCN(Cc1ccccc1)C(=S)Nc1cccc(C(F)(F)F)c1,n,n,n,n,n,n,x,x
CCOCCCn1c(=N)c(C(=O)NCc2ccc3c(c2)OCO3)cc2c(=O)n3ccccc3nc21,x,n,x,n,x,x,x,x
O=C1/C(=C/c2ccccc2[N+](=O)[O-])COc2ccccc21,n,98,n,u,n,n,45,n
NC(=S)N=Nc1c(O)[nH]c2c(Br)cc(Br)cc12,n,n,n,n,n,n,x,x
O=C(c1ccc(Cl)cc1)c1cc([N+](=O)[O-])ccc1N1CCOCC1,n,65,n,u,n,n,52,81
COc1ccc2c(c1)C=C([C@@H]1C[C@H]3CN(c4ccccc4)C(=O)[C@]34CCCN14)CO2,n,n,n,n,n,n,x,x
CCOC(=O)C1=C(C)Nc2sc(C(=O)c3ccc(F)cc3)c(N)c2C1c1ccc(C(=O)OC)cc1 (stereo not drawn),n,61,n,n,n,x,n,x
COc1ccc(-c2nc(N)n(C(=O)Cc3ccccc3)n2)cc1,n,n,n,x,n,n,x,x
CCN1CCN(Cc2ccc(NC(=O)c3cc(NC(=O)N4CCNC4=O)cc(OC)c3)cc2C(F)(F)F)CC1,n,76,n,n,n,n,50,68
COc1ccc(-c2csc(N(CCCN(C)C)C(=O)c3ccc(C(C)(C)C)cc3)n2)cc1,n,53.8,n,n,n,n,n,x
COc1ccc(CNC(=O)C2(C)Cc3ccccc3C(=O)O2)cc1 (stereo not drawn),n,n,n,n,n,n,x,x
COc1ccc(Nc2nc(-c3cccc([N+](=O)[O-])c3)nc3ccccc23)cc1,n,55,n,n,n,124,n,x
O=C(NC(=S)Nc1cccc2cnccc12)c1ccccc1,n,61,n,n,n,n,n,x
CN1CCN(CCNC(=O)c2ccc3nc(-c4ccc(F)cc4)c(-c4ccc(F)cc4)nc3c2)CC1,n,54,n,n,n,n,n,x
CCc1cc2ccccc2nc1SCC(=O)Nc1cc(OC)c(OC)cc1C(=O)O,n,n,n,n,n,n,x,x
CCCCn1c(NC(=S)Nc2ccccc2)nc2ccccc21,n,58,n,n,n,x,n,94
Cc1ccccc1-c1nc2cc(NC(=O)C3CC3)ccc2o1,n,n,n,n,n,n,x,x
O=C1CC(c2cccc(Cl)c2)c2cc3c(cc2N1)CCC3 (stereo not drawn),n,54,x,n,n,x,58,64
CCC(=O)Nc1cccc(C2=NOC3(C2)C[C@@H](C(N)=O)N(C(=O)C(c2ccccc2)c2ccccc2)C3)c1 (stereo partly drawn),n,n,n,n,n,n,x,x
CC(=O)C(C(C)=O)c1c(Cl)c(O)c(O)c2c(C(=O)c3ccccc3)coc12,n,60,128,u,n,n,n,x
SMILES,PP1 inh,Mdm2-MdmX inh,Beta cell apopt,Calb FLC,PP5 primary,CSC inhib,Mdm2 MdmX conf,FLuc counter
C/C=C(\C)CN1CCCC(CO)(Cc2ccccc2)C1 (stereo not drawn),n,n,n,n,n,n,x,x
O=C(COc1ccc(S(=O)(=O)N2CCOCC2)cc1)NCc1ccccn1,n,n,n,n,n,n,x,x
COCCN=c1scc(-c2cc(OC)c(OC)c(OC)c2)n1/N=C/c1c(C)[nH]c2ccccc12,n,59,n,n,n,115,n,x
CCc1ccc(-c2cc3c(=O)n(CC(=O)NCCN4CCCCC4C)nc(C)n3n2)cc1 (stereo not drawn),n,68,n,n,n,80,n,x
CC(OC(=O)c1ccco1)C(=O)Nc1ncc(Cl)cc1Cl (stereo not drawn),n,n,n,x,n,x,x,x
COc1cc2c(OC(C)=O)c3c(c(-c4ccc5c(c4)OCO5)c2cc1OC)C(=O)OC3,n,86,n,n,n,n,74,48
CN1CCN(C2Cc3ccccc3Sc3ccc(Cl)cc32)CC1 (stereo not drawn),n,n,n,x,n,n,x,x
